± gives the standard deviation of the averaged measurements.
Columns and labels:
Experiment in all cases: cell viability (% of vehicle); higher = less cytotoxic
HCI01 [1] = cells of a triple-negative basal-like breast cancer xenograft; conditions: 1 µM; 72 h
UCD52 [2] = cells of a triple-negative basal-like breast cancer xenograft; conditions: 1 µM; 72 h
WHIM2 [3] = cells of a triple-negative basal-like breast cancer xenograft; conditions: 1 µM; 72 h
WHIM30 [4] = cells of a triple-negative basal-like breast cancer xenograft; conditions: 1 µM; 72 h
HCI01 [5] = conditions: 10 µM; 72 h
HCI03 = cells of an ER-positive luminal breast cancer xenograft; conditions: 10 µM; 72 h
HCI09 = cells of a triple-negative luminal androgen receptor type breast cancer xenograft; conditions: 10 µM; 72 h
HCI11 = cells of an ER-positive luminal breast cancer xenograft; conditions: 10 µM; 72 h
HCI13 = cells of an ER-positive luminal breast cancer xenograft; conditions: 10 µM; 72 h
HCI16 = cells of a triple-negative basal-like breast cancer xenograft; conditions: 10 µM; 72 h
UCD52 [6] = conditions: 10 µM; 72 h
WHIM2 [7] = conditions: 10 µM; 72 h
WHIM30 [8] = conditions: 10 µM; 72 h

SMILES | cell viability (HCI01 [1]) | cell viability (UCD52 [2]) | cell viability (WHIM2 [3]) | cell viability (WHIM30 [4]) | cell viability (HCI01 [5]) | cell viability (HCI03) | cell viability (HCI09) | cell viability (HCI11) | cell viability (HCI13) | cell viability (HCI16) | cell viability (UCD52 [6]) | cell viability (WHIM2 [7]) | cell viability (WHIM30 [8])
Cl.O.O=C1Cc2cc(CCN3CCN(c4nsc5ccccc45)CC3)c(Cl)cc2N1 [Ziprasidone hydrochloride monohydrate] | 88.5 | 94.7 | 94.5 | 94.6 | 33.4 ± 14 | 64.9 | 21.8 ± 4.9 | 36 | 47.8 ± 5.2 | 27.2 | 25 ± 1.1 | 35.8 ± 1.7 | 35.7 ± 5.9
CSc1ccc2c(c1)N(CCC1CCCCN1C)c1ccccc1S2.Cl (configuration not stated) [Thioridazine HCl] | 87 | 82.5 | 92.4 | 84.7 | 44.9 ± 9.3 | 52.1 | 26.4 ± 1.2 | 88.4 | 55.6 ± 3.4 | 41.4 | 36.8 ± 0.53 | 42.2 ± 10 | 61.9 ± 3.6
CC(C)c1nc(CN(C)C(=O)NC(C(=O)NC(Cc2ccccc2)CC(O)C(Cc2ccccc2)NC(=O)OCc2cncs2)C(C)C)cs1 (configuration not stated) [Ritonavir] | 88.2 | 82.1 | 88.4 | 91.1 | 72 ± 3.7 | 98 | 48.2 ± 0.57 | 83.6 | 57.8 ± 3.3 | 96.1 | 41.5 ± 0.54 | 62.6 ± 2.7 | 82 ± 16
CS(=O)(=O)O.Cc1c(O)cccc1C(=O)NC(CSc1ccccc1)C(O)CN1CC2CCCCC2CC1C(=O)NC(C)(C)C (configuration not stated) [Nelfinavir Mesylate] | 90.1 | 61.6 | 101 | 81.4 | 64.3 ± 30 | 92.1 | 30.1 ± 3.1 | 104 | 48.22 ± 0.17 | 53.7 | 48 ± 2 | 38.4 ± 2 | 71.9 ± 5.4
COc1cc2c(Oc3ccc4[nH]c(C)cc4c3F)ncnc2cc1OCCCN1CCCC1 [Cediranib (AZD217)] | 81.9 | 29.2 | 25.6 | 47.5 | 69.3 ± 10 | 54 | 43.8 ± 19 | 61.5 | 57.7 ± 16 | 70.1 | 50.84 ± 0.26 | 38.2 ± 7.5 | 68.3 ± 4.1
CC(NCCCc1cccc(C(F)(F)F)c1)c1cccc2ccccc12 (configuration not stated) [Cinacalcet] | 102 | 78.1 | 91.9 | 83.9 | 33.2 ± 2.7 | 34.2 | 17.1 ± 4.2 | 122 | 43.4 ± 3 | 33.5 | 17.3 ± 0.67 | 34.7 ± 8.7 | 35.8 ± 1.6
CCN(CC)CCCC(C)Nc1ccnc2cc(Cl)ccc12.O=P(O)(O)O.O=P(O)(O)O (configuration not stated) [Chloroquine diphosphate] | 88.7 | 68.5 | 77.4 | 81.2 | 75.4 ± 4.4 | 93.1 | 95.5 ± 18 | 88.4 | 142 ± 20 | 102 | 72.7 ± 0.86 | 71.2 ± 17 | 74.46 ± 0.26
Oc1c(Cl)cc(Cl)c2cccnc12 [Chloroxine] | 93.2 | 96.7 | 96.5 | 71.6 | 36.5 ± 3.6 | 56.7 | 28.7 ± 2.7 | 69.7 | 65 ± 15 | 130 | 120 ± 88 | 79.7 ± 55 | 48.9 ± 4.8
COC1=C(OC)C(=O)C(CCCCCCCCCCO)=C(C)C1=O [Idebenone] | 91.1 | 90.2 | 107 | 94.5 | 34 ± 2.8 | 107 | 39.1 ± 18 | 87.2 | 92.2 ± 61 | 104 | 78.2 ± 6.6 | 78.4 ± 30 | 51.9 ± 20
COCCOC(=O)C1=C(C)NC(C)=C(C(=O)OCC=Cc2ccccc2)C1c1cccc([N+](=O)[O-])c1 (configuration not stated) [Cilnidipine] | 111 | 95.4 | 97.7 | 103 | 93.8 ± 25 | 90.1 | 81.4 ± 20 | 81.7 | 66.6 ± 38 | 54.9 | 84 ± 6.8 | 41.1 ± 16 | 68.7 ± 1.3
COc1cc(C(=O)NS(=O)(=O)c2ccccc2C)ccc1Cc1cn(C)c2ccc(NC(=O)OC3CCCC3)cc12 [Zafirlukast] | 93.6 | 95.3 | 111 | 97.2 | 24.1 ± 0.82 | 87.8 | 22.3 ± 1.4 | 86.4 | 111 ± 2.8 | 106 | 78.7 ± 6.7 | 42.6 ± 1.2 | 116 ± 8.7
CCN1CCN(Cc2ccc(Nc3ncc(F)c(-c4cc(F)c5nc(C)n(C(C)C)c5c4)n3)nc2)CC1.CS(=O)(=O)O | 83.9 | 46.7 | 130 | 52.6 | 87.8 ± 54 | 136 | 83 ± 14 | 135 | 71.6 ± 8.8 | 116 | 26.16 ± 0.13 | 30.4 ± 14 | 80.6 ± 5.5
N.N.O=C([O-])C1(C(=O)[O-])CCC1.[Pt+2] [Carboplatin] | 87.9 | 80.1 | 99.9 | 77 | 82.1 ± 6.4 | 82.7 | 91.7 ± 4 | 86.4 | 86.87 ± 0.21 | 51 | 39.6 ± 6.8 | 84.8 ± 13 | 89 ± 5.5
O=C(O)CO.[NH2-].[NH2-].[Pt+2] [Nedaplatin] | 85.1 | 103 | 105 | 79.4 | 52.5 ± 16 | 89 | 87.8 ± 5.8 | 96.8 | 97 ± 12 | 51.1 | 33.06 ± 0.081 | 56.2 ± 5.7 | 66 ± 3.2

Reference: the supplement of paper PMC6992640
